Insulin prom up: MIN6 insulin promoter up-regulation | z-score at 5 µM | MIN6 insulin promoter-GFP reporter, high-content imaging; active compounds read high | hit rate 0.3% among 190,000;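 active = z-score above 3 at 5 µM with at least 500 cells counted in the well; inconclusive = wells under 500 cells, flagged as cytotoxic or low count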
Lmaj promast: inhibitors of Leishmania major promastigote growth; Leishmania major promastigotes, resazurin fluorescence viability; inhibition, % at 10 µM; hit rate 9% among 200,000; AID 1063; in the data active = inhibition above about 50%;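 note: promastigotes grown with compound for 44 hours at 28 °C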
PTEN del growth: suppresses growth of cells with PTEN deletion. HCT116 PTEN-null viability, CellTiter-Glo, 60 h; active compounds read low. viability, % at 10 µM. hit rate 1.2% among 140,000. AID 827;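 active = viability at or below a set limit, 4 SD under the median of all tested compounds, cut at about 3.7% in these data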;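 note: PTEN knockout HCT116 line with beta catenin targeted HCT116 as companion control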
bCat KO growth: beta-catenin-lacking colon tumor cell growth suppression; HCT116 beta-catenin knockout viability, CellTiter-Glo, 60 h; active compounds read low; hit rate 1.5% among 140,000; viability, % at 10 µM;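 active = viability at or under a set limit, the compound median less 4 SD, cut at about 6% in these data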;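 note: 0% = Hyamine 1622 control at 20 µM and 100% = untreated cell control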
Insulin prom inh: TRM-6 insulin promoter activity inhibition | hit rate 0.9% among 130,000 | TRM-6 cells (human fetal islet line), insulin promoter-eGFP reporter, imaging; reporter expression induced with tamoxifen | AID 1273 | inhibition, % at 2 µM;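 active = inhibition above the mean plus 3 SD, with well images judged a real hit on visual review, cut at about 60% in these data, passing the limit was not always enough; inconclusive = inhibition over the cutoff but images rejected on review; inactive = inhibition not above the cutoff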
Autophagy mod: alters autophagy in cells | MEF GFP-LC3 puncta imaging; test concentration mostly 10 µM | calls only at 10 µM (by protocol) | hit rate 0.98% among 190,000;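 active = percentage of spot-positive cells more than 3 SD above its plate mean, without a fluorescence outlier flag or 80% toxicity; inconclusive = no clear call, values can overlap the other calls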;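 note: spot-positive cell cutoff set from DMSO-treated cells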
* marks the source's active call; other numbers are inactive results. Rows were chosen to be rich in hits. Some 9.6% of all compounds tested hit in one or more screens of this group.

Results for O=C(COC(=O)c1cc(S(=O)(=O)N2CCCC2)ccc1O)Nc1ccc(S(=O)(=O)N2CCOCC2)cc1 ?
Insulin prom up: -0.13

What do the screens show for `CCc1ccc(NC(=O)CN(c2ccc3c(c2)OCO3)S(=O)(=O)c2c(C)noc2C)cc1`?
Insulin prom up: -1.6; Lmaj promast: 4; PTEN del growth: 79; bCat KO growth: 70; Autophagy mod: inactive

How did COc1ccccc1CNC(=O)C1CCC(CNc2c(N3CCC(C)CC3)c(=O)c2=O)CC1 (stereo unspecified) do in these assays?
Insulin prom up: -0.06

Results for CC(C)(C)n1ncc2c(=O)n(CC(=O)N3CCc4ccccc43)cnc21 ?
Insulin prom up: 1.1; Lmaj promast: 0; PTEN del growth: 93; bCat KO growth: 100; Autophagy mod: inactive

How did O=S(=O)(c1ccc(Br)cc1)N1CCCN(Cc2ccccc2F)CC1 do in these assays?
Insulin prom up: -0.03; Lmaj promast: 50*; PTEN del growth: 78; bCat KO growth: 81; Insulin prom inh: -50; Autophagy mod: inactive

Results for CCN(Cc1cc2cc(C)ccc2[nH]c1=O)C(=O)c1cccc(OC)c1 ?
Insulin prom up: -2.7; Lmaj promast: 21; PTEN del growth: 70; bCat KO growth: 72; Autophagy mod: inactive

What do the screens show for `CCCN(CCC)CCNC(=O)C1CCN(Cc2nc(-c3ccc(Cl)cc3)oc2C)CC1`?
Insulin prom up: -0.41; Lmaj promast: 98*; PTEN del growth: 2.2*; bCat KO growth: 2.2*; Autophagy mod: inactive

Results for Cc1ccc2cc3cc(C(=O)NCCN4CCOCC4)oc3nc2c1 ?
Insulin prom up: 0.09; Lmaj promast: 70*; PTEN del growth: 94; bCat KO growth: 81; Insulin prom inh: 5; Autophagy mod: inactive

What do the screens show for `Cc1ccc(C)n1-c1ccc(N2CCOCC2)cc1`?
Insulin prom up: 0.59; Lmaj promast: -5; PTEN del growth: 71; bCat KO growth: 78; Insulin prom inh: -15; Autophagy mod: inactive

What do the screens show for `Nc1nnc(Cc2ccccc2F)s1`?
Insulin prom up: -0.34; Lmaj promast: 1; Autophagy mod: active

What do the screens show for `O=C(c1ccccc1)C1CCN(CC(=O)N2CCN(c3ccccc3)CC2)CC1`?
Insulin prom up: 0.32; Lmaj promast: 92*; Autophagy mod: inactive

Results for O=C(NNC(=O)C1CCN(Cc2ccccc2)CC1)c1cccs1 ?
Insulin prom up: 0.8; Lmaj promast: -7; Insulin prom inh: -26; Autophagy mod: inactive

How did O=C(NC(=S)NNC(=O)c1cc2ccccc2cc1O)c1ccco1 do in these assays?
Insulin prom up: -2.8; Lmaj promast: 76*; Autophagy mod: inactive

What do the screens show for `Cc1cc(C)c(S(=O)(=O)Nc2ccc3c(c2)CCC3)c(C)c1`?
Insulin prom up: -0.01; Lmaj promast: 91*; PTEN del growth: 35; bCat KO growth: 44; Insulin prom inh: -15; Autophagy mod: inactive

How did CCOC(=O)C1(Cc2cccc(OC)c2)CCN(C2CCOCC2)CC1 do in these assays?
Insulin prom up: -0.07; Lmaj promast: 81*; Insulin prom inh: -7; Autophagy mod: inactive

Results for CCOC(=O)C(C)(C)N(Cc1ccccc1C)S(=O)(=O)c1ccc(Cl)c([N+](=O)[O-])c1 ?
Insulin prom up: -0.17; Lmaj promast: 100*; PTEN del growth: 42; bCat KO growth: 31; Insulin prom inh: 7; Autophagy mod: inactive

Results for COc1ccc(Nc2nc(C)cc(=O)[nH]2)cc1 ?
Insulin prom up: 0.21; Lmaj promast: -2; PTEN del growth: 110; bCat KO growth: 103; Insulin prom inh: 0; Autophagy mod: inactive

What do the screens show for `COc1ccc(N2CC(C(=O)N/N=C/c3c[nH]c4ccccc34)CC2=O)cc1` (stereo unspecified)?
Insulin prom up: 0.23; Lmaj promast: 3; Insulin prom inh: 51; Autophagy mod: inactive

Results for COc1ccc(C(=O)NNC(=O)Cc2ccc(-c3ccccc3)cc2)cc1OC ?
Insulin prom up: -0.73; Lmaj promast: 17; PTEN del growth: 87; bCat KO growth: 89; Autophagy mod: inactive

Results for CCOC(=O)C1CCN(CCC(=O)Nc2ccc(F)cc2)CC1 ?
Insulin prom up: 0.15; Lmaj promast: 70*; Insulin prom inh: -8; Autophagy mod: inactive

Results for Cc1c(NC(=S)/C=C2\N(C)c3ccccc3C2(C)C)c(=O)n(-c2ccccc2)n1C ?
Insulin prom up: -0.86; Lmaj promast: 47; PTEN del growth: 16; bCat KO growth: 8; Insulin prom inh: -5; Autophagy mod: inactive

Results for O=c1cc(-c2ccccc2Cl)oc2cc(O)cc(O)c12 ?
Insulin prom up: 0.18; Lmaj promast: -8; PTEN del growth: 90; bCat KO growth: 99; Insulin prom inh: 38; Autophagy mod: inactive

What do the screens show for `N=c1n(CC(=O)c2ccc([N+](=O)[O-])cc2)c2ccccc2n1Cc1ccc(Cl)cc1`?
Insulin prom up: inconclusive; Lmaj promast: 100*; PTEN del growth: 1.6*; bCat KO growth: 1.3*; Autophagy mod: inactive

What do the screens show for `O=C(O)CCN1C(=O)C2C3CC(C2C1=O)C1C(c2ccccc2)c2sc(=O)n(-c4ccccc4)c2SC31` (stereo unspecified)?
Insulin prom up: 0.22; Lmaj promast: -6; Insulin prom inh: 33; Autophagy mod: inactive

How did CN(C)CCN=Cc1c(O)n(Cc2ccc3c(c2)OCO3)c(=O)c2ccccc12 do in these assays?
Insulin prom up: -1.2; Lmaj promast: 74*; Insulin prom inh: 29; Autophagy mod: inactive

What do the screens show for `O=S(Cc1ccccc1)CC(O)(c1ccc(Cl)cc1)c1ccc(Cl)cc1` (stereo unspecified)?
Insulin prom up: -0.4; Lmaj promast: 15; PTEN del growth: 13; bCat KO growth: 5.7*; Autophagy mod: inactive

How did O=c1c2ccccc2c(/C=N/c2ncn[nH]2)c(O)n1Cc1ccccc1 do in these assays?
Insulin prom up: 0.78; Lmaj promast: 20; PTEN del growth: 71; bCat KO growth: 86; Insulin prom inh: 71*; Autophagy mod: inactive

How did O=[N+]([O-])c1cccc(-c2nnc(C34CC5CC(CC(C5)C3)C4)o2)c1 do in these assays?
Lmaj promast: -8; PTEN del growth: 104; bCat KO growth: 99; Autophagy mod: inactive

Results for CCn1cnc2sc(C(=O)Oc3cccc(C)c3)c(C)c2c1=O ?
Lmaj promast: 41; Insulin prom inh: -6; Autophagy mod: inactive

What do the screens show for `O=C(CN(C1CCCCC1)C1CCCCC1)N1CCc2ccccc2C1`?
Lmaj promast: 64*; PTEN del growth: 45; bCat KO growth: 53; Insulin prom inh: 8; Autophagy mod: inactive

Results for O=C1N=C2N(CCN3CCCCC3)c3ccccc3N2/C1=C\c1ccc([N+](=O)[O-])o1 ?
Insulin prom up: inconclusive; Lmaj promast: 100*; Insulin prom inh: -388; Autophagy mod: inactive

What do the screens show for `COc1cccc(C(=O)N(Cc2ccco2)Cc2cc3cccc(C)c3[nH]c2=O)c1`?
Insulin prom up: 0.28; Lmaj promast: 38; PTEN del growth: 79; bCat KO growth: 92; Insulin prom inh: 0; Autophagy mod: inactive

Source: PubChem BioAssay
